According to the supplement of paper PMC13380429:

Tested on: Vero E6 infected with SARS-CoV-2
Assay: inhibition of SARS-CoV-2 cytopathic effect; higher = more antiviral protection, active = above 15
Conditions: 48 h

Measured: inhibition of SARS-CoV-2 cytopathic effect

C(#Cc1nc2ncccc2nc1OCCN1CCCC1)c1ccccc1
inactive: 1 nM -1.59% | 8.33 nM -0.87% | 100 nM -1.72% | 833.33 nM 7.05%
active: 10000 nM 15.8%

CCC[C@H](N[C@@H](C)C(=O)N1[C@H](C(=O)O)C[C@@H]2CCCC[C@@H]21)C(=O)OCC [perindopril]
inactive: 1 nM -0.73% | 8.33 nM 1.32% | 100 nM -0.77% | 833.33 nM 0.99% | 10000 nM 0.19%

C=CCNc1ncnc2ccc(Br)cc12
inactive: 1 nM 2.47% | 8.33 nM 5.36% | 100 nM 4.33% | 833.33 nM 0.12% | 10000 nM 0.96%

c1ccc2[nH]c(-c3cscn3)nc2c1 [tiabendazole]
inactive: 1 nM 2.1% | 8.33 nM 1.24% | 100 nM -0.24% | 833.33 nM 0.7% | 10000 nM -0.19%

C[C@@H]1CN(Cc2ccc(F)cc2)[C@@H](C)CN1C(=O)c1cc2c(C(=O)C(=O)N(C)C)cn(C)c2cc1Cl [talmapimod]
inactive: 1 nM -1.36% | 8.33 nM -0.66% | 100 nM -2.57% | 833.33 nM -0.03% | 10000 nM -1.11%

CC1(C)CC[C@]2(C(=O)O)CC[C@]3(C)[C@H](C(=O)C=C4[C@@]5(C)C=C(C#N)C(=O)C(C)(C)[C@@H]5CC[C@]43C)[C@@H]2C1 [bardoxolone]
inactive: 1 nM -1.22% | 8.33 nM -1.62% | 100 nM 2.92% | 833.33 nM 3.36%
active: 10000 nM 28.9%

CCOC(=O)c1ccc(C#Cc2ccc3c(c2)C(C)(C)CCS3)nc1 [tazarotene]
inactive: 1 nM 0.41% | 8.33 nM 0.89% | 100 nM 1.7% | 833.33 nM 3.69% | 10000 nM 0.98%

NC(=O)c1cccc(N)c1 [3-amino-benzamide]
inactive: 1 nM -2.7% | 8.33 nM -0.97% | 100 nM -0.7% | 833.33 nM -1.13% | 10000 nM 0.61%

CN1CCN(Cc2ccc(-c3cnc4[nH]cc(-c5ccc6[nH]ccc6c5)c4c3)cc2)CC1
inactive: 1 nM 1.32% | 8.33 nM 1.21% | 100 nM 3.09% | 10000 nM -14.8%
active: 833.33 nM 21.6%

COc1ccc(C(C)=O)c(O)c1 [paeonol]
inactive: 1 nM 1.08% | 8.33 nM 1.99% | 100 nM 2.76% | 833.33 nM 0.69% | 10000 nM -4.98%

O=C1CCC(N2C(=O)c3ccccc3C2=O)C(=O)N1 (stereo not given) [thalidomide]
inactive: 1 nM 5.17% | 8.33 nM -1.38% | 100 nM -2.47% | 833.33 nM -1.68% | 10000 nM -4.45%

CC(=O)O/N=C1\C(=O)N(Cc2cc(Cl)ccc2Cl)c2ccc(Cl)cc21
inactive: 1 nM -1.23% | 8.33 nM 0.39% | 100 nM 0.49% | 833.33 nM 3.77% | 10000 nM 4.47%

CN(Cc1ccc(C(C)(C)C)cc1)Cc1cccc2ccccc12 [butenafine]
inactive: 1 nM 0.43% | 8.33 nM 3.81% | 100 nM 0.84% | 833.33 nM 2.62% | 10000 nM 4.56%

Cc1ccc(C(=O)N(CCCN)[C@@H](c2oc3cc(Cl)ccc3c(=O)c2Cc2ccccc2)C(C)C)cc1
inactive: 1 nM 1.81% | 8.33 nM -1.04% | 100 nM -0.8% | 833.33 nM -2.79% | 10000 nM -24.6%

O=C(O)c1nc(=O)[nH]c(=O)[nH]1 [oxonic-acid]
inactive: 1 nM -6.02% | 8.33 nM -2.79% | 100 nM 1.25% | 833.33 nM 0.64% | 10000 nM -0.52%

CCCn1c(=O)c(C)cn2nc(N)nc12
inactive: 1 nM 3.43% | 8.33 nM 2.31% | 100 nM -0.1% | 833.33 nM 2.28% | 10000 nM -2.15%

CCOc1ccc2nc3cc(N)ccc3c(N)c2c1 [ethacridine-lactate-monohydrate]
inactive: 1 nM -0.84% | 8.33 nM 0.62% | 100 nM 0.77% | 833.33 nM -1.28% | 10000 nM 0.22%

O=[N+]([O-])c1cccc2cn[nH]c12 [7-nitroindazole]
inactive: 1 nM -1.89% | 8.33 nM 1.76% | 100 nM 3.57% | 833.33 nM 4.56% | 10000 nM -1.2%

O=C(NS(=O)(=O)c1ccc(Br)s1)c1ccc(Cl)cc1Cl [tasisulam]
inactive: 1 nM -0.54% | 8.33 nM 5.25% | 100 nM 0.94% | 833.33 nM -0.93% | 10000 nM 4.37%
